In all, about 360,000 compounds went through this assay and about 6,200 (1.7%) were called active. The sample as a whole holds a higher share of actives than the screen did. Unmarked numbers belong to inactive results.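 How the source made its calls: active means inhibition of at least 50% at 20 µM; inactive means the rest.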
Experiment: Peg3 promoter-driven luciferase inhibitors, primary screen, cell-based, HeLa, luciferase luminescence (AID 588405)
Conditions: HeLa PEG-Prom luciferase reporter, overnight, at 20 µM, active compounds read high

Compound | inhibition
CCOC(=O)Nc1ccc2c(c1)N(C(=O)CCCl)c1ccccc1[S@]2=O | 84.1% (active)
Cc1cccc(C(=O)OC(C)CN2CCN(C)CC2)c1 (stereo unspecified) | -101%
CCOC(=O)C1=C(C)N(C[C@@H]2CC[C@@H](Cc3ccc(-c4ccccc4)cc3)O2)C(=O)NC1c1ccc([N+](=O)[O-])cc1 (stereo partly specified) | 15.2%
Cc1ccc(CNC(=O)Nc2nnc([C@H]3C[C@H](O)[C@@H](CO)O3)s2)cc1 | -6.3%
Cc1nc2cc(S(=O)(=O)C(F)(F)F)ccc2s1 | 2.35%
Cc1csc(=O)n1CC(=O)OCC(=O)N(CC(C)C)c1c(N)n(Cc2ccccc2)c(=O)[nH]c1=O | -11.2%
O=C(Nc1ccccc1Cl)/C(Cl)=C(\Cl)S(=O)c1ccccc1 (stereo unspecified) | 108% (active)
CCOC(=O)Nc1ccc2c(c1)N(C(=O)CCN1CCN(CCO)CC1)c1ccccc1CC2 | 3.85%
OC(c1ccc(Cl)cc1)c1ncc(-c2ccc(Cl)cc2)[nH]1 (stereo unspecified) | -29.5%
Clc1cccc(Cc2c(-c3cccc(Cl)c3)nc3ccc(Cl)cn23)c1 | -112%
O=C(CCN1C(=O)[C@@H]2Cc3ccccc3CN2C1=O)NCc1ccccc1 | 4.93%
O=C(NCC1CCCO1)c1cc2c([nH]c3ccccc32)c(-c2ccc(F)cc2)n1 (stereo unspecified) | 61.3% (active)
CCc1nc2c(OCC(N)=O)cccn2c1N(C)C(=O)c1ccc(OC)cc1 | -3.72%
COc1cnc(-c2ccccn2)nc1Oc1ccc(C(C)(C)C)cc1 | -4.72%
COc1ccc2cc(C(=O)NCC3CCCO3)[nH]c2c1 (stereo unspecified) | -95.8%
Cc1ccc2nc(-c3ccncc3)cc(C(=O)Nc3ccncc3)c2c1 | 70.2% (active)
Nc1ncnc2c1ncn2[C@@H]1O[C@H](CNC(=O)[C@H](N)Cc2cccnc2)[C@@H](O)[C@H]1O | -0.67%
CN(CC(=O)Nc1ccc(Cl)c(C(F)(F)F)c1)C(=O)CCC(=O)c1ccccc1 | 12.6%
Cc1cccc(C)c1Cn1c(C)c(C(=O)NCc2cccc(Cl)c2)sc1=O | 0.34%
CC1(c2ccccc2)CC(C)(C)N(C(=O)c2cc([N+](=O)[O-])cc([N+](=O)[O-])c2)c2ccccc21 (stereo unspecified) | 16.3%
CCCCOc1ccc(N(CC(=O)NC(C)C)C(=O)CCC(=O)Nc2ccccn2)cc1 | -4.29%
CC(C)(C)CC(=O)Nc1nnc(SCC(=O)NCc2cccs2)s1 | 9.91%

Compound | inhibition
Cc1cc(Br)ccc1NC(=O)c1cnc(N2CCN(c3ccccn3)CC2)c2ccccc12 | 64.2% (active)
O=C(C[C@H]1C/C=C\C[C@@H](NC(=O)OCC2c3ccccc3-c3ccccc32)C(=O)O[C@@H](c2ccccc2)CNC1=O)N[C@H](CO)Cc1ccccc1 | 67.1% (active)
CCCC1=Nc2cc(C(=O)NCCN3CCCC3)ccc2Sc2ccccc21 | 16.7%
CCN(CC(=O)NC1CCS(=O)(=O)C1)c1nc(-c2cccnc2)nc2ccccc12 (stereo unspecified) | -4.15%
O=C(/C=C/c1ccc(Cl)c([N+](=O)[O-])c1)c1ccc(O)cc1 | 104% (active)
C=CCc1cccc2cc(C(=O)N3CCN(C(=O)OCC)CC3)c(=O)oc12 | 22.4%
CN[C@H](C(=O)NC[C@H]1O[C@@H](n2cnc3c(N)ncnc32)[C@H](O)[C@@H]1O)[C@@H](C)OCc1ccccc1 | -6.23%
CC1(C(=O)NS(=O)(=O)c2ccccc2)CCN1C(=O)C1CCCCC1 (stereo unspecified) | -0.02%
COC(=O)c1ccc(OCC(=O)NC(C)(C)C)cc1 | -42.5%
COc1cccc2sc(N(CCCN(C)C)C(=O)CCS(=O)(=O)c3ccccc3)nc12 | 96.4% (active)
Cc1nn(Cc2ccccc2Cl)c(C)c1NC(=O)Cn1nc([N+](=O)[O-])c(Cl)c1C | -1.84%
C[C@H](NC(=O)CC[C@H]1O[C@@H](n2ccc(=O)[nH]c2=O)[C@H](O)[C@@H]1O)c1cccc2ccccc12 | 6.63%
O=C(NCCN1CCOCC1)c1ccccc1N1C(=O)[C@@H]2Cc3c([nH]c4ccccc34)C(c3cccc(Cl)c3)N2C1=O (stereo partly specified) | 20.3%
COc1ccc(CCn2ccc(O)c(Cc3ccc(Cl)cc3Cl)c2=O)cc1OC | 6.97%
O=C(O)CCN1C(=O)CC2(CCCCC2)C1=O | -1.96%
Cc1ccc(N(Cc2cc(=O)[nH]c3ccccc23)C(=O)CCl)cc1 | 106% (active)
O=C1N=C(N2CCc3ccccc3C2)S/C1=C\c1ccc(O)cc1 | -5.21%
CCOC(=O)Cc1csc(NC(=O)COc2ccc3c(C)cc(=O)oc3c2)n1 | -3.01%
Cc1nc(N=C(N)N)nc2c(C)cccc12 | 20.3%
OCCCNc1nccc(-c2cc(Nc3cccc(Cl)c3)ncn2)n1 | 97.8% (active)
CC1=C(C(=O)N(C(C)C)C(C)C)CC(CC(=O)NCCCCc2ccccc2)C(=O)N1CCC1=CCCCC1 (stereo unspecified) | 18.7%
CCOc1ccc(C(CCc2ccccc2)NC(=O)c2ccc(OC)c(OC)c2)cc1OCC (stereo unspecified) | 11.6%

Compound | inhibition
CCN(CC)CCC(c1ccc2c(c1)OCO2)c1c(OC)cc(OC)c2c(-c3ccccc3)cc(=O)oc12 (stereo unspecified) | 56.4% (active)
COc1cc(CNc2ncnc3c2ncn3[C@H]2CN(Cc3cccs3)C[C@@H](CO)O2)cc(OC)c1OC | 10.1%
Cc1ccc(CS(=O)Cc2ccc(C(=O)N3CCOCC3)o2)cc1 (stereo unspecified) | 11.9%
COc1ccc(C(=O)/C=C/c2ccc(-c3ccccc3)cc2)cc1CSCC(=O)O | 98.8% (active)
CC(=O)Nc1cccc(-c2cc(NC=O)c3ncc(-c4ccc(F)c(Cl)c4)n3c2)c1 | 40.1%
Cc1ccc(CNC(=O)c2cccnc2Cl)cc1 | -0.53%
CN(C)C(CNC(=O)c1ccc(OCc2cn3ccccc3n2)cc1)c1ccco1 (stereo unspecified) | -55.3%
O=C(CCl)Nc1ccc(Sc2ccc(NC(=O)CCl)cc2)cc1 | 99.8% (active)
COC(=O)C1=C(C)N(Cc2ccccc2)C(=NCCCOC(C)C)N[C@H]1c1ccccc1 | -9.14%
CCn1c(/C=C/c2ccc([N+](=O)[O-])o2)nc2ccccc2c1=O | 93.3% (active)
CC(=O)Oc1ccc(Cn2c(C)c(C(=O)NCc3ccc(C#N)cc3)sc2=O)cc1 | 9.61%
COc1ccc(Cl)cc1-c1cc(C(=O)Nc2cc(OC)c(OC)c(OC)c2)[nH]n1 | 33.8%
Cc1c(C(=O)NCc2ccc(C#N)cc2)sc(=O)n1Cc1ccc(C(=O)N(C)C)cc1 | 7.87%
Cc1ccc(-c2ccc(=O)n(Cc3ccc(F)cc3Cl)n2)cc1 | 2.87%
O=C(c1ccc(F)cc1)n1c(=S)nc2ccccn21 | -101%
Nc1ncnc2c1ncn2[C@@H]1O[C@H](C(=O)NS(=O)(=O)c2c(Cl)nc3sccn23)[C@@H](O)[C@H]1O | 8.22%
CC1(C(=O)NS(=O)(=O)c2ccccc2)CCN1C(=O)Cc1ccc(-c2ccccc2)cc1 (stereo unspecified) | -4.22%
Cc1ccc(C)c(OCCC(=O)Nc2cccc(S(=O)(=O)N3CCCC3)c2)c1 | 21.3%
CCOC(=O)Nc1sc(C(=O)N(C)C)c(C)c1C(=O)OCC | 16.3%
Cc1cccn2c(=O)c(/C=C(\C#N)S(=O)(=O)c3ccc(Cl)cc3)c(N3CCC(C(N)=O)CC3)nc12 | -3.35%
C=C1C2C[C@H](O)C(C)(C)[C@@]2(O)[C@H](O)C[C@]23C[C@@](C)(O)[C@H](CC[C@H]12)[C@H]3O (stereo partly specified) | 98.4% (active)
COc1ccc(CC(=O)Nc2c(C(N)=O)oc3ccccc23)cc1 | 8.96%

Compound | inhibition
Cc1cc(C)cc(Oc2nc3c(C)cccn3c(=O)c2/C=C(\C#N)C(=O)NC2CCS(=O)(=O)C2)c1 (stereo unspecified) | 61.6% (active)
COc1cc(C(O)c2nc(-c3cccc(C(=O)O)c3)cs2)ccc1F (stereo unspecified) | -37.1%
COc1ccc(C)cc1NC(=O)c1[nH]c(C)c(C(C)=O)c1C | 4.55%
CC(C)Cn1c(N)c(C(=O)COC(=O)CN2C(=O)C3CC=CCC3C2=O)c(=O)n(C)c1=O (stereo unspecified) | 21.8%
CC(C)Oc1cc(F)ccc1-c1cc(C(=O)Nc2ccc(F)cc2)[nH]n1 | -30.2%
COc1ccc(S(=O)(=O)N2C[C@H]3CON(C)[C@H]3C[C@H]2c2cccc(Br)c2)cc1 | 6.82%
CC1(C(=O)NS(=O)(=O)c2cccc(F)c2)CCN1C(=O)Cc1cc(F)ccc1F (stereo unspecified) | 7.15%
Cc1nc(SCC(=O)Nc2cc(C)on2)c2c(C)c(C)sc2n1 | 73.6% (active)
CC(=O)Nc1ccc(-c2ccnc3c2CC(C(=O)NC(C)C)O3)cc1 (stereo unspecified) | -1.44%
Nc1nc2c(ncn2[C@@H]2O[C@H](CNS(=O)(=O)N3CCc4ccccc4C3)[C@@H](O)[C@H]2O)c(=O)[nH]1 | 5.67%
CCc1nc2ccc(C(=O)NCCNC(C)=O)cn2c1N(CC)Cc1cccc(Br)c1 | 5.16%
CCCN(CC(=O)NC(=O)NC1CCCCC1)CC(=O)Nc1cc(Cl)ccc1Cl | 32.9%
O=C(Nc1cccc(O)c1)c1ccc(C(=O)c2ccccc2)o1 | -268%
Cc1ccc(F)c(S(=O)(=O)NC(=O)C2(C)CCN2C(=O)c2ccco2)c1 (stereo unspecified) | -1.32%
COc1ccccc1C(=O)NN1C(=O)C2C3C=CC(O3)C2C1=O (stereo unspecified) | 17.5%
COc1ccc(CNC(=O)C(c2ccc(O)cc2)N(Cc2ccco2)C(=O)c2snc(C(N)=O)c2N)cc1 (stereo unspecified) | 56.7% (active)
COc1cc(CNCCN(C)C)ccc1OCc1c(F)cccc1Cl | 2.85%
COCc1cccc(-c2csc(C(O)c3ccc(F)cc3)n2)c1 (stereo unspecified) | -120%
COC(=O)[C@H](CCSC)NC(=O)Nc1ccc(OC)cc1 | 10.2%
CC(C)(C)CC(=O)Nc1nc(C(N)Cc2ccc(C(F)(F)F)cc2)cs1 (stereo unspecified) | 102% (active)
